# Compound activity: PubChem BioAssay, National Center for Advancing Translational Sciences (NCATS)
# This is one part of a sample in which hits are shown more often than they occur.
# MLL CXXC-DNA inh: MLL CXXC-DNA interaction inhibition; Q03164; MLL-CXXC / FITC-HOXA9 DNA fluorescence polarization; Potency, µM (top dose mostly 115 µM), for the others: top-dose activity change, negative = inhibition, usual class: inhibitors; 290,000 compounds, 0.037% hits; AID 2662; active = well fitted inhibition curve with a large enough effect in the polarisation, with a control signal flat, not every such curve was filed as active; inconclusive = small, poorly fitted or top-dose-only effect, or effect the other way, or a change in a side signal; inactive = no such curve, though single readings can be large or run the other way; the % refers to the polarisation; also: potency is read from the fitted curve at half-maximal effect
#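 Fluorescence polarization: 7 uM MLL-CXXC (stock) preincubated 5 min with compounds, then 50 nM fluorescein-HOX-A9 DNA (stock) added; 30 min ambient. Buffer 50 mM Tris-HCl pH 7.5, 50 mM NaCl, 1 mM DTT, 0.05% BSA.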
# Menin MLL FP TR: inhibitors of human menin-MLL interaction, mutant MLL peptide; O00255; Menin + Texas Red MLL mutant peptide, fluorescence polarization; Potency, µM (series often up to 61.6 µM), for the others: at the top dose FP activity change, negative = inhibition, hits mostly inhibitors; 270,000 compounds, 0.23% hits; AID 1768; active = well fitted inhibition curve with a large enough effect in the polarisation, with a control signal flat, not every such curve was filed as active; inconclusive = small, poorly fitted or top-dose-only effect, or effect the other way, or a change in a side signal; inactive = no such curve, though single readings can be large or run the other way; the % refers to the polarisation; also: potency is read from the fitted curve at half-maximal effect; % of control where 0% means no effect
# Target sequence (O00255 whole entry, looked up): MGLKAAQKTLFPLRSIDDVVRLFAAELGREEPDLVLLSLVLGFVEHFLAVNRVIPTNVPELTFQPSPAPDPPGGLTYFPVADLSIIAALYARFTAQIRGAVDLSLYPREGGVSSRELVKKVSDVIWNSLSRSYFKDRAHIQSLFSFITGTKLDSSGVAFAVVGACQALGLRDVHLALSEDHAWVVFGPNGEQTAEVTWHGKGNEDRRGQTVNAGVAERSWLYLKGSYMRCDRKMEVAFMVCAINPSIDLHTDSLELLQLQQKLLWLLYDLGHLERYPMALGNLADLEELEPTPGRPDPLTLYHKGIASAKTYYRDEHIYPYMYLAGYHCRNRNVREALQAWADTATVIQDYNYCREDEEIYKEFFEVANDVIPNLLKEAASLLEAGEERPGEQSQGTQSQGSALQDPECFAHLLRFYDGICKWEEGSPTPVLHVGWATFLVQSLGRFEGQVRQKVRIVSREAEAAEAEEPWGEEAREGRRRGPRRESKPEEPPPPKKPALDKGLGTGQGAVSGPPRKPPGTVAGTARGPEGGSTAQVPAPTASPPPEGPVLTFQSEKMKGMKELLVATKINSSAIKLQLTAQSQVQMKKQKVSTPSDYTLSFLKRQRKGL
# Menin-MLL FL inh: menin-MLL binding inhibition, fluorescein peptide | Fluorescence polarization, fluorescein-MLL peptide displacement from menin | FP activity change, % at 61.4 µM | 290,000 tested, under 10 active; active = well fitted curve in the direction sought with a large enough effect in the polarisation, not every such curve was filed as active; inconclusive = small, poorly fitted or top-dose-only effect, or effect the other way, or a change in a side signal; inactive = no such curve, though single readings can be large or run the other way; the % refers to the polarisation; also: % of control where 0% means no effect
# MBNL1-CUG inh: blocks human MBNL1 binding to CUG repeat RNA. Q9NR56. TR-FRET MBNL1-His/biotin-(CUG)12 binding, 665/545 ratio. Potency, µM (highest dose often 57.5 µM), for the others: at the top dose activity change, negative = inhibition, actives largely listed as inhibitors. 280,000 compounds, 0.036% hits. AID 2675; active = well fitted inhibition curve with a large enough effect in the signal ratio, with a control signal flat, not every such curve was filed as active; inconclusive = small, poorly fitted or top-dose-only effect, or effect the other way, or a change in a side signal; inactive = no such curve, though single readings can be large or run the other way; the % refers to the signal ratio; also: potency is read from the fitted curve at half-maximal effect; % is scaled to controls: 0 for no effect and ±100 for the full control effect
#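 Compound titration spanned 92 nM–58 uM against the MBNL1-His/biotin-(CUG)12 complex. After 60 min at room temperature with 5 nM streptavidin-XL665 and 0.055 ng/ul terbium anti-His, ratiometric 665/545 nm emission (Ex 340 nm) normalized to controls.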
# * marks the source's active call; other numbers are inactive results; ? = inconclusive; . = no result shown; [ ] = another dose, or the depositor's remark.
SMILES,MLL CXXC-DNA inh,Menin MLL FP TR,Menin-MLL FL inh,MBNL1-CUG inh
Cc1ccc(NC(=O)CCCCCC2NC(=O)NC2C)cc1 (stereo not given),2%,29%,6,0.045µM*
Cc1cccc([C@@H]2[C@@H]3C(=O)N(Cc4ccccc4)C(=O)[C@@H]3[C@]3(Cc4ccc(Cl)cc4)C(=O)N(c4ccc(Br)cc4)C(=O)N23)c1,19%,20µM*,0,5%
COC(=O)c1ccc(CNC(=O)c2ccc(COc3ccccc3)cc2)cc1,19%,28µM*,-28,.
O=C(Nc1nc2ccccc2s1)c1cc(-c2ccco2)nc2ccccc12,24%,-2%,6,17%
CCOC(=O)/C=C(\C)Sc1cc(=O)oc2ccccc12,3%,-12%,4,?
Cc1nc(-c2ccccc2)c(-c2ccncc2)o1,.,8%,1,.
CCc1cccc(C)c1NC(=O)COC(=O)c1c2c(nc3ccccc13)/C(=C\c1cccs1)CCC2,-3%,14µM*,15,.
Cc1ccc(NC(=O)Nc2cccnc2)cc1Cl,28%,?,3,-28%
C[C@H](N)C(=O)NCC(=O)N[C@H]1CSSC[C@@H](C(=O)O)NC(=O)[C@H](CO)NC(=O)[C@H]([C@@H](C)O)NC(=O)[C@H](Cc2ccccc2)NC(=O)[C@H]([C@@H](C)O)NC(=O)[C@H](CCCCN)NC(=O)[C@H](Cc2c[nH]c3ccccc23)NC(=O)[C@H](Cc2ccccc2)NC(=O)[C@H](Cc2ccccc2)NC(=O)[C@H](CC(N)=O)NC(=O)[C@H](CCCCN)NC1=O,.,-24%,.,.
CC(=O)NCCCC[C@H](NC(=O)OC(C)(C)C)C(=O)Nc1ccc2c(C(F)(F)F)cc(=O)oc2c1,.,-2%,0,.
CC(=O)NN1C(=O)/C(=C2/Sc3ccc(Cl)cc3N2C)SC1=S,-3%,35µM*,20,17%
CNCC(=O)NC(CCCN=C(N)N)C(=O)NC(C(=O)NC(Cc1ccc(O)cc1)C(=O)NC(C(=O)NC(Cc1cnc[nH]1)C(=O)N1CCCC1C(=O)NC(C)C(=O)O)C(C)C)C(C)C (stereo not given),11%,4%,-1,.
O=C(Nc1ccccc1-c1nc2ccccc2[nH]1)c1ccc(S(=O)(=O)N2CCCCC2)cc1,30%,10µM*,4,-5%
CN(C)c1ccc(NC(=O)C2C3C=CC(C3)C2C(=O)O)cc1 (stereo not given),?,20µM*,-10,?
O=C(N/N=C/c1ccc2c(c1)OCO2)C1COc2ccccc2O1 (stereo not given),5%,8%,-1,-2%
COC(=O)C1=C(C(=O)OC)[C@@H]2Nc3ccccc3[C@@]23C[C@@H](C(=O)OC)N(S(=O)(=O)c2ccc(Br)cc2)C3=N1,.,4%[11.7 µM],-2[11.7 µM],.
O=C(/C=C/C#Cc1cccc(NS(=O)(=O)c2ccccc2)c1)NO,.,?,7,.
O=C(NCCO)Nc1ccc2nc(-c3ccco3)c(-c3ccco3)nc2c1,35µM*,?,?,?
CC1=CC(C#N)(C#N)C(C#N)(C#N)C(c2ccccc2)N1 (stereo not given),40µM*,-7%,?,23%
CCC(=Nc1ccc(N)cc1)C1=C(O)C(C(=O)OC)C(C)(C)CC1=O (stereo not given),3%,32µM*,?,?
COc1ccc(/C=N/Nc2cc(C)nc3ccc(Br)cc23)cc1,-10%,16µM*,-22,?
COc1ccc(-c2nc3c(c4c2C[C@H](c2ccccc2)OC4)CN(S(=O)(=O)c2ccc(NC(C)=O)cc2)CC3)c(C)c1,.,3%[11.7 µM],-1[11.7 µM],.
C/C(=N\NC(=O)c1ccc(Cl)c(Cl)c1)c1ccc(Br)s1,5%,11µM*,2,2%
CC[C@H](C)[C@H](N)C(=O)N[C@H]1CCC(=O)NCC(C(=O)N[C@@H](Cc2ccc(O)cc2)C(=O)N[C@@H](CCCNC(=N)N)C(=O)N[C@@H](CC(C)C)C(=O)N[C@@H](CCCNC(=N)N)C(=O)N[C@@H](Cc2ccc(O)cc2)C(N)=O)NC(=O)[C@@H]2CCCN2C(=O)[C@@H](NC(=O)[C@@H](N)[C@@H](C)CC)CCC(=O)NCC(C(=O)N[C@@H](Cc2ccc(O)cc2)C(=O)N[C@@H](CCCNC(=N)N)C(=O)N[C@@H](CC(C)C)C(=O)N[C@@H](CCCNC(=N)N)C(=O)N[C@@H](Cc2ccc(O)cc2)C(N)=O)NC(=O)[C@@H]2CCCN2C1=O (stereo not given in full),.,?,-25,.
CN[C@@H](CCCN=C(N)N)C(=O)N[C@@H](CCCCN)C(=O)N1CCC[C@H]1C(=O)N[C@@H](Cc1c[nH]c2ccccc12)C(=O)N[C@H](C(=O)N[C@H](CC(C)C)C(=O)O)C(C)(C)C,.,?,-9,.
SMILES,MLL CXXC-DNA inh,Menin MLL FP TR,Menin-MLL FL inh,MBNL1-CUG inh
Oc1cccc(Nc2c3ccccc3nc3ccccc23)c1,3%,32µM*,-28,?
COc1cc(/C=C2/SC(=O)NC2=O)ccc1OCc1ccccc1,?,?,-6,18%
O=C(N/N=C\C=C\c1ccc2c(c1)OCO2)C1COc2cc3ccccc3cc2O1 (stereo not given),-3%,20µM*,5,12%
O=C(Nc1ccc(NC(=O)c2ccc(S(=O)(=O)c3ccccc3)cc2)cc1)c1ccccc1,36%,10µM*,3,4%
Cc1ccc(-c2c(NC(=O)C(C)C)n(C)c3ccccc3c2=O)cc1,-2%,-12%,-1,5%
COc1ccc2nc(C)cc(N/N=C/c3cccc(OC)c3O)c2c1,?,-29%,-15,?
O=C1NC(=O)C(Cc2ccc(OCCN3COc4ccccc4C3=O)cc2)S1 (stereo not given),.,20%,-5,.
N#CCCn1c(=O)c(-c2ccc(Cl)cc2)nc2cnc(Nc3ccccc3)nc21,.,10µM*,?,.
COc1ccc2nc(NC(=O)C3CCCN(S(=O)(=O)c4cccs4)C3)sc2c1 (stereo not given),27%,22µM*,-3,-1%
COc1ccc(C(=O)Nc2ccccc2C(=O)NC(Cc2ccc(O)cc2)C(=O)NNC(=O)c2ccccc2Cl)cc1 (stereo not given),8%,28µM*,3,?
COc1ccc(N2CCN(CC(O)COc3cc(C)cc(C)c3)CC2)cc1 (stereo not given),-6%,-28%,-3,-9%
CC(=O)Nc1ccc(-c2cc(-c3ccc(NC(C)=O)cc3)nc(-c3ccccc3)n2)cc1,11%,6.3µM*,6,0%
CCC1=C[C@@H]2CN(C1)Cc1c([nH]c3ccccc13)[C@@](C(=O)OC)(c1cc3c(cc1OC)N(C)[C@@H]1[C@@](O)(C(=O)OC)[C@H](OC(C)=O)[C@]4(CC)C=CCN5CC[C@]31[C@@H]54)C2,4%,-7%,-1,.
O=c1c(CCc2ccccc2)nc2cnc(N3CCOCC3)nc2n1Cc1ccc(F)cc1,.,3%,11,.
CC[C@@]1(O)C(=O)OCc2c1cc1n(c2=O)Cc2cc3c([N+](=O)[O-])cccc3nc2-1,7%,0%,-3,.
COc1ccc(-c2nn(-c3ccccc3)cc2/C=N/NC(=O)c2cccc(S(=O)(=O)Nc3ccccc3Cl)c2)cc1,6%,16µM*,-3,.
